In PubChem BioAssay (NCI):
Compounds without any hit were thinned out: in the full panel of roughly 83,000, 20% have a hit.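 Results are percent growth after 48 hours of single-concentration exposure. 100 means growth as in untreated cells, lower positive values show inhibition; negative values down to -100 show cell death.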 Values without a mark were called inactive. Activity calls are given as the source filed them. Rule for the calls: active = growth percent below 10; inactive = the rest.

Test system: HL-60(TB) leukemia
Assay: NCI-60 one-dose screen, 48 h (100 = growth as untreated, 0 = no growth, -100 = all killed)
Details: 10 µM unless noted

Question: How did the growth turn out when `O=C(/C=C/c1ccco1)c1ccc(Nc2ccnc3cc(Cl)ccc23)cc1` was run?
Answer: 6.28% (active)

Question: `CCOC(=O)c1cn2ncnc(Oc3ccc(NC(=O)NCCN4CCN(C)CC4)c(Cl)c3)c2c1C` was tested. Which growth did it give?
Answer: 96.9%

Question: `Brc1c[n+](Cc2ccc3ccccc3c2)cn1Cc1ccc2ccccc2c1` was tested. Which growth did it give?
Answer: -47.5% (active)

Question: `COc1ccc(/C=C/C(c2cc(OC)c(OC)c(OC)c2)n2cncn2)cc1O` (stereo not given) was tested. Which growth did it give?
Answer: -36.3% (active)

Question: For `O=c1[nH]c2c3ccncc3cc(-c3cccc(Cl)c3)c2c2cnccc12`, which growth is on record?
Answer: 17.6%

Question: `C=C(C)CCCC(C)CC#N` (stereo not given) was tested. Which growth did it give?
Answer: 108%

Question: Which growth does the source give for `CCCCOc1ncnc2nc[nH]c12` here?
Answer: 99.4%

Question: `O=C(/C=C/c1ccc(C(F)(F)F)cc1)c1ccc(Nc2nc(NCCO)nc(NCCO)n2)cc1` was tested. Which growth did it give?
Answer: 88.5%

Question: `COc1cccc2c(N=NC(=O)c3ccc(S(N)(=O)=O)cc3)c(O)[nH]c12` was tested. Which growth did it give?
Answer: 98.4%

Question: For `Cc1ccc(-n2c(C)nn3c(=O)c4c5c(sc4nc23)CN(C)CC5)cc1`, which growth is on record?
Answer: 96.7%

Question: For `CCOC(=O)c1c2c(c(C)n1C)-c1nn(Cc3ccc(OC)cc3)cc1CC2`, which growth is on record?
Answer: 73.1%

Question: For `Cc1cc(N2CCCCC2)nc(N(CCNc2ccnc3cc(Cl)ccc23)Cc2ccco2)n1`, which growth is on record?
Answer: -46.3% (active)

Question: Which growth does the source give for `NS(=O)(=O)c1ccc(CCN2C(=O)C3C(C2=O)C2(Cl)C(Cl)=C(Cl)C3(Cl)C2(Cl)Cl)cc1` (stereo not given) here?
Answer: 78.4%

Question: How did the growth turn out when `COc1ccc(/C=C(/C(=O)N2CCNCC2)c2cc(OC)c(OC)c(OC)c2)cc1O` was run?
Answer: -37.7% (active)

Question: `O=Cc1cc2ccccc2nc1Nc1nccs1` was tested. Which growth did it give?
Answer: 99.5%

Question: How did the growth turn out when `CCCCNC(=O)NS(=O)(=O)c1ccc(N2N=C(c3cc(C)ccc3C)CC2c2cc(OC)c(OC)c(OC)c2)cc1` (stereo not given) was run?
Answer: -16.1% (active)

Question: Which growth does the source give for `Cc1ccc2c(c1)c(Sc1ccc(C(=O)NO)cc1)c1n2CN(C)CC1` here?
Answer: 21.4%

Question: For `O=C(NCN1C(=O)c2cccc3cccc(c23)C1=O)N1CCC(Cc2ccccc2)CC1`, which growth is on record?
Answer: 96.1%

Question: With `Cc1cccc2c(Nc3ccc(NS(C)(=O)=O)cc3)c3ccc([N+](=O)[O-])cc3nc12` as the molecule, how does the growth read?
Answer: -27.2% (active)

Question: With `CCN(CC)CC(O)COc1c(Br)c(Br)c(Br)c2c1OC(C)(C)C2` (stereo not given) as the molecule, how does the growth read?
Answer: 14%

Question: `CCCCN1CCN(c2ccc3nc(-c4ccc5nc(-c6ccc(OCC)cc6)[nH]c5c4)[nH]c3c2)CC1` was tested. Which growth did it give?
Answer: 34.3%

Question: For `O=C(N=Nc1c(O)[nH]c2ccccc12)Nc1ccccc1Cl`, which growth is on record?
Answer: 78.3%

Question: With `COc1ccc(-c2[nH]c3ccccc3c2-c2ccc(OC)cc2)cc1` as the molecule, how does the growth read?
Answer: 24.6%

Question: `O=S(=O)(O)c1cc(O)c2c(N=Nc3ccc(Nc4ccccc4)c4c(S(=O)(=O)O)cccc34)cc(S(=O)(=O)O)cc2c1` was tested. Which growth did it give?
Answer: 82.7%

Question: Which growth does the source give for `Cc1nn(-c2ccccc2)cc1/C=C1\SC(N2CCCCC2)=NC1=O` here?
Answer: 93%

Question: For `COc1c(C(C)=O)c(OCCCCOc2c(C(C)=O)c(OC)c3ccoc3c2OC)c(OC)c2occc12`, which growth is on record?
Answer: 57.4%

Question: With `CCOC(=O)c1c(C)nc2c(c1N)/C(=C/c1cccs1)C(=O)N2c1ccc(OC)cc1` as the molecule, how does the growth read?
Answer: 90.2%

Question: Which growth does the source give for `O=C(c1ccc(/C=C/c2n[nH]c3ccccc23)cc1)N1CCNCC1` here?
Answer: 31.7%

Question: With `O=C1c2cccnc2C(=O)c2nc3cc(N4CCN(C5CC5)CC4)ccc3nc21` as the molecule, how does the growth read?
Answer: -43.1% (active)

Question: For `Cn1c(I)c(C#CCO[Si](C)(C)C(C)(C)C)c(=O)[nH]c1=O`, which growth is on record?
Answer: -41.2% (active)

Question: For `CC(=O)Nc1nc(C)c(C(=O)N/N=C/N2CCOCC2)s1`, which growth is on record?
Answer: 188%

Question: With `CCOC(=O)c1cc(C(=O)c2ccc(Cl)cc2)n2ccc(-c3cc[n+](CC(=O)c4ccc(OC)cc4)cc3)cc12` as the molecule, how does the growth read?
Answer: 24.9%

Question: How did the growth turn out when `CN1C(=O)/C(=C2\SC(=Nc3ccccc3)N(Nc3ccccc3)C2=O)c2ccccc21` was run?
Answer: 108%

Question: `CCOc1ccc(/C=C/C(=O)c2cccc(OCCCOc3cccc(C(=O)/C=C/c4ccc(OCC)cc4)c3)c2)cc1` was tested. Which growth did it give?
Answer: 56%

Question: Which growth does the source give for `CNC(=O)c1cc(Oc2ccc3nc(NC(=O)Nc4ccc(Cl)c(C(F)(F)F)c4)sc3c2)ccn1` here?
Answer: 97.2%

Question: Which growth does the source give for `O=[N+]([O-])c1ccc(N/N=C\c2ccc(O)cc2O)nc1` here?
Answer: 0.875% (active)

Question: How did the growth turn out when `CC(C)N1CCN(c2ccncc2S(=O)(=O)N2CCN(C)CC2)CC1` was run?
Answer: 95.7%

Question: How did the growth turn out when `Cn1ncc2c(Nc3ccccc3Cl)nc(Cl)nc21` was run?
Answer: 96.1%

Question: With `COC(=O)c1ccc(NC(=O)Nc2ccc(C(=O)OC)cc2)cc1` as the molecule, how does the growth read?
Answer: 92.8%

Question: With `N#Cc1c2ccccc2c2n1-c1ccccc1OC(c1ccccc1)C2=O` (stereo not given) as the molecule, how does the growth read?
Answer: 43.4%
